KCNK3 inh: human KCNK3 channel inhibition, primary screen. B-score at 10 µM. hit rate 0.84% among 340,000. CHO-KCNK3 thallium flux, FluxOR fluorescence; stronger effect = lower value. O14649;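 active = B-score under library mean minus 4 SD, starting fluorescence ratio at most library mean plus 5 SD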;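 also: more negative B-score means stronger inhibition of thallium flux through KCNK3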
TMEM16A act: activates or potentiates the mouse TMEM16A chloride channel; Q8BHY3; HEK293 TMEM16A/YFP-H148Q/I152L, iodide quench fluorescence; stronger effect = lower value; B-score at 10 µM; hit rate 0.3% among 340,000;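 active = fluorescence-ratio B-score plate-corrected deviation score at least 3 library SD below zero, with starting fluorescence score within 5 deviations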;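 also: channel opened by trigger with iodide after compound preincubation; score built on the fluorescence ratio of max minus min over baseline; more negative score means more quench and so TMEM16A activation or potentiation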
Kir21 inh: Kir2.1 (mouse) channel inhibition; HEK293-Kir2.1, FluxOR thallium flux fluorescence; stronger effect = lower value; B-score at 10 µM; AID 1672; P35561; hit rate 0.85% among 310,000;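 active = fluorescence ratio B-score at or below minus 3 SD of library scores, with starting-brightness B-score within 2 SD, cut at about -4.2 in these data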;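 also: channel flux triggered by added potassium and thallium sulfate stimulus; B-score of peak minus minimum fluorescence over baseline after thallium stimulus; more negative B-score means stronger Kir2.1 block with less thallium influx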
KCNK9 inh: inhibitors of human KCNK9 two-pore domain potassium channel; Q9NPC2; HEK293 KCNK9, FluxOR thallium flux fluorescence; stronger effect = lower value; B-score at 10 µM; hit rate 1.2% among 310,000; AID 488922;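 active = ratio B-score over 3 SD below the library mean, with starting fluorescence within 5 SD of its mean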;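 also: negative B-score means less thallium flux so channel inhibition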
Target sequence (Q9NPC2 whole entry, looked up, the tested form may be a part): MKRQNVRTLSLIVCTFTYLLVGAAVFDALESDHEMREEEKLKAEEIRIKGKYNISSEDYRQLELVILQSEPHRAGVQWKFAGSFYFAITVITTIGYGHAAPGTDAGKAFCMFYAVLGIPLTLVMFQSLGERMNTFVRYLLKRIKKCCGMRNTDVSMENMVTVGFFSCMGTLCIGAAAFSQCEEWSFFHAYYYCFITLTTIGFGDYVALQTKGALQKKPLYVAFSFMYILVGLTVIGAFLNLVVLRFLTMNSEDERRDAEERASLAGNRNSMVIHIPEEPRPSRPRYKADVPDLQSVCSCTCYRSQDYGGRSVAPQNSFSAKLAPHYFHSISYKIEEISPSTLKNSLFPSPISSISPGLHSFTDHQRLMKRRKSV
ANO1 block: blocks the mouse calcium-activated chloride channel TMEM16A | normalized B-score (activity score, 25-100; higher = stronger inhibition) at 10 µM | AID 588511 | hit rate 1.2% among 310,000 | HEK293 TMEM16A/YFP iodide influx fluorescence, ionomycin | Q8BHY3;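 active = ratio plate-corrected score three or more library SD toward inhibition, starting fluorescence score within five deviations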;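 also: score derived from kinetic fluorescence span divided by baseline fluorescence per well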
KCNK9 inh conf: human KCNK9 inhibitor confirmation; shares compounds with KCNK9 inh; HEK293 KCNK9 cells, FluxOR thallium flux fluorescence; inhibition, % at 10 µM; hit rate 43% among 4,900;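 active = thallium signal inhibited by more than 5 SD of the compound-free buffer control wells, on both duplicate plates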;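 also: 0% = assay buffer control wells without compound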
Kir21 sel: mouse Kir2.1 off-target activity of KCNK9 modulators. Kir2.1 cells, FluxOR thallium flux fluorescence. hit rate 4% among 4,900. shares compounds with KCNK9 inh. inhibition, % at 10 µM. AID 492993;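 active = thallium signal drop more than 5 SD beyond the mean of the no-compound control wells, seen in both duplicate plates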;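 also: signal is fluorescence rise after thallium addition divided by baseline fluorescence; plate controls were assay buffer only for no effect and full block by chlorpromazine control for full effect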
KCNK9 uninduced: second check of KCNK9 modulator effects in non-induced HEK293 cells; shares compounds with KCNK9 inh; FluxOR thallium flux; inhibition, % at 10 µM; hit rate 40% among 4,900; AID 492997;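 active = thallium signal drop beyond 5 SD of the untreated control mean, on both duplicate plates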;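 also: plate controls were buffer only IC0 wells for no effect and SID17386958 at its maximal inhibitory level for full effect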
Active calls of the source: *; i = inactive; x = no result given. Most compounds without a hit are left out; they make up all but 3.5% or so of the library.

SMILES	KCNK3 inh	TMEM16A act	Kir21 inh	KCNK9 inh	ANO1 block	KCNK9 inh conf	Kir21 sel	KCNK9 uninduced
Cc1ccc(NC(=S)NNc2ccc([N+](=O)[O-])cc2S(=O)(=O)Nc2ccccc2C(=O)O)cc1C	i	i	-0.63	i	i	i	i	i
CCc1cccc(NC(=O)CCS(=O)(=O)c2ccc(Br)cc2)c1	i	i	0.09	i	i	x	x	x
Cc1nc([N+](=O)[O-])c(Sc2nc3ccccc3n2C)n1Cc1ccccc1	i	i	0.62	i	i	x	x	x
CCN(CC(=O)Nc1ccc(N2CCOCC2)cc1)C(=O)c1ccc(C(F)(F)F)cc1	i	i	-0.49	i	i	x	x	x
O=C(Nc1ccc(NC(=O)c2ccco2)cc1)c1ccco1	i	i	0.27	i	i	x	x	x
CS(=O)(=O)N1CCC(C(=O)Nc2ccc(Br)cc2F)CC1	i	i	1.64	i	i	x	x	x
O=c1[nH]c2ccccc2c(O)c1-c1cc2ccccc2oc1=O	x	x	0.27	i	i	x	x	x
CCOC(=O)c1nn(-c2ccc(Br)cc2)cc1C(=O)c1cccc2ccccc12	i	i	3.18	i	i	x	x	x
Cc1ccc(NC(=O)COC(=O)c2ccc(CN3CCCC3=O)cc2)c(Cl)c1	i	i	x	x	x	x	x	x
CC1Cc2ccccc2N1C(=O)CCn1c(=O)sc2ccccc21 (configuration not stated)	i	i	-3.67	i	i	i	i	i
CSc1nc2ccccc2cc1/C=C(\C#N)c1ccccc1	i	i	0.69	-12.6*	i	53.5%*	i	41.5%*
C#CCN(C)Cc1ccccc1	i	i	-0.1	i	i	x	x	x
O=C(N1CCN=C1SCc1cccnc1)C12CC3CC(CC(C3)C1)C2	i	i	0.89	i	i	x	x	x
O=C(CN1C(=O)S/C(=C\c2cc(Cl)c(O)c(Cl)c2)C1=O)Nc1ccccc1	i	i	-1.45	i	i	i	i	i
COc1ccccc1C1CCN(Cc2ccc3ccccc3c2)CC1	i	i	-1.53	i	i	i	28.5%*	i
O=C(CSc1nnc(-c2ccccn2)n1Cc1ccccc1)NC1CCCC1	i	i	0.67	i	i	x	x	x
COc1ccc(CC(=O)Nc2cccc(-c3csc(C)n3)c2)cc1	i	i	0.56	i	i	x	x	x
O=S(=O)(Nc1ncnc2scc(-c3ccc(F)cc3)c12)c1cc(F)ccc1F	i	i	-0.03	i	i	i	i	i
Nc1c(C(=O)c2ccc(Cl)cc2)sc2nsc(SCCN3CCOCC3)c12	i	i	-0.73	i	i	x	x	x
Cc1ccc(CSCCNC(=O)CSCc2ccc([N+](=O)[O-])cc2)cc1	i	i	-0.92	i	i	i	i	i
CCC(=O)N(CCC1(c2ccccc2OC)CCOC(C(C)C)C1)Cc1ccco1 (configuration not stated)	i	i	-0.74	-14*	i	47.0%*	i	45.5%*
Cc1cc(C)c(C#N)c(SCc2cc3c(cc2Cl)OCO3)n1	i	i	-0.35	-8.48*	i	35.5%*	i	36.5%*
CSc1ccccc1NC(=O)c1cc(S(=O)(=O)N(C)C)ccc1N1CCCC1	i	i	0.42	i	i	i	i	i
N#Cc1c(N2CCN(C(=O)c3ccccc3)CC2)nc(-c2ccccc2)c2c1CCCC2	i	i	1.26	i	i	i	i	i
Cc1ccc(CN(C)C(=O)c2cccc(S(=O)(=O)N3CCN(Cc4ccccc4)CC3)c2)o1	i	i	-0.79	i	i	i	i	27.5%*
SMILES	KCNK3 inh	TMEM16A act	Kir21 inh	KCNK9 inh	ANO1 block	KCNK9 inh conf	Kir21 sel	KCNK9 uninduced
Cc1ccc(-c2nnc(N3CCCCC3)c3ccccc23)cc1S(=O)(=O)NCC1CCCO1 (configuration not stated)	i	i	-0.26	-11.8*	i	i	i	i
C[C@H](CO)N1C[C@H](C)[C@@H](CN(C)C(=O)Nc2ccc3c(c2)OCO3)Oc2c(NC(=O)Nc3ccc(C(F)(F)F)cc3)cccc2C1=O	i	i	x	x	x	x	x	x
NS(=O)(=O)c1cnccc1NCCc1ccccc1	i	i	1.11	i	i	x	x	x
Cc1cc(OCC(=O)Nc2cc(C(C)(C)C)on2)ccc1[N+](=O)[O-]	i	i	1.32	i	i	x	x	x
Cc1ccc(NC2CCCN(C(=O)c3ccc4[nH]ccc4c3)C2)cc1C (configuration not stated)	i	i	1.93	i	i	i	i	i
CCOc1ccc(CCNC(=O)c2cc(-c3ccccc3)c(N3CCOCC3)s2)cc1OCC	i	i	0.27	i	i	x	x	x
CCC(NC(=O)c1cccc(Cn2nc(C)c([N+](=O)[O-])c2C)c1)c1ccc(C(C)C)cc1 (configuration not stated)	i	i	0.42	i	i	i	i	i
CCN(CC)c1ccc(NC(=O)CCCOc2cccc(C)c2)cc1	i	i	0.04	i	x	x	x	x
O=c1c2ccccc2n(CC(O)CN2CCOCC2)c2ccccc12 (configuration not stated)	i	i	0.67	-14*	i	33.0%*	i	i
Cc1cc(C)nc(NC(=O)c2c(F)c(F)c(F)c(C(=O)Nc3cc(C)cc(C)n3)c2F)c1	i	i	-0.07	i	i	x	x	x
CC(C)(CO)NCc1ccccc1OCC(=O)Nc1ccccc1	i	i	-0.12	i	i	x	x	x
CCN(C(=O)CSc1nc2ccccc2c(=O)n1-c1ccc(C)cc1)C1CCS(=O)(=O)C1 (configuration not stated)	i	i	1.56	i	i	x	x	x
COCCn1nnnc1C(c1cccs1)N1CCN(c2cccc(C(F)(F)F)c2)CC1 (configuration not stated)	i	i	0.33	-14.1*	i	59.0%*	i	39.5%*
COc1ccc(OC)c(C(C[N+](=O)[O-])c2c(C)cc3ccccn23)c1 (configuration not stated)	i	i	0.24	-17.3*	i	58.0%*	i	28.5%*
Cc1ccc(-c2ccc([C@H]3[C@H]4C=CC[C@@H](C)[C@@H]4C(=O)N3Cc3ccccc3)c(F)c2)cc1	i	i	0.18	i	i	x	x	x
c1ccc(CCSc2nccn2-c2ccccc2)cc1	i	i	-0.01	i	i	x	x	x
CC1(c2ccc(C#N)cc2)NC(=O)N(CC(=O)Nc2cc(S(=O)(=O)N3CCOCC3)ccc2Cl)C1=O (configuration not stated)	i	i	0.97	i	i	x	x	x
CCOC(=O)/C(=N/Nc1ccccc1OC)N1CCCc2ccccc21	i	i	1.4	i	i	i	i	i
COC(=O)c1ccc(COc2ccccc2/C=C(\C#N)C(=O)Nc2c(C)cccc2C)cc1	i	i	-0.01	-13.2*	i	76.0%*	i	34.0%*

Compound activity from PubChem.
